# The list is not random: actives were taken first. Their share in the collection is about 1.6%.
# PERK inhibitor: blocks human PERK kinase. CHO PERK-DD fusion, SEAP luminescence translation reporter. inhibition, % at 5.6 µM. actives 0.17% (n = 220,000). AID 1416;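 active = inhibition above the mean inhibition of all tested compounds plus 3 SD, set separately per screening campaign, cut at about 2.9% in these data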;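 note: PERK kinase domain activated by AP20187 dimerizer at 100 nM; 0% = DMSO with dimerizer and 100% = rapamycin at 8.4 µM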
# Target sequence (Q9NZJ5 whole entry, looked up, the tested form may be a part): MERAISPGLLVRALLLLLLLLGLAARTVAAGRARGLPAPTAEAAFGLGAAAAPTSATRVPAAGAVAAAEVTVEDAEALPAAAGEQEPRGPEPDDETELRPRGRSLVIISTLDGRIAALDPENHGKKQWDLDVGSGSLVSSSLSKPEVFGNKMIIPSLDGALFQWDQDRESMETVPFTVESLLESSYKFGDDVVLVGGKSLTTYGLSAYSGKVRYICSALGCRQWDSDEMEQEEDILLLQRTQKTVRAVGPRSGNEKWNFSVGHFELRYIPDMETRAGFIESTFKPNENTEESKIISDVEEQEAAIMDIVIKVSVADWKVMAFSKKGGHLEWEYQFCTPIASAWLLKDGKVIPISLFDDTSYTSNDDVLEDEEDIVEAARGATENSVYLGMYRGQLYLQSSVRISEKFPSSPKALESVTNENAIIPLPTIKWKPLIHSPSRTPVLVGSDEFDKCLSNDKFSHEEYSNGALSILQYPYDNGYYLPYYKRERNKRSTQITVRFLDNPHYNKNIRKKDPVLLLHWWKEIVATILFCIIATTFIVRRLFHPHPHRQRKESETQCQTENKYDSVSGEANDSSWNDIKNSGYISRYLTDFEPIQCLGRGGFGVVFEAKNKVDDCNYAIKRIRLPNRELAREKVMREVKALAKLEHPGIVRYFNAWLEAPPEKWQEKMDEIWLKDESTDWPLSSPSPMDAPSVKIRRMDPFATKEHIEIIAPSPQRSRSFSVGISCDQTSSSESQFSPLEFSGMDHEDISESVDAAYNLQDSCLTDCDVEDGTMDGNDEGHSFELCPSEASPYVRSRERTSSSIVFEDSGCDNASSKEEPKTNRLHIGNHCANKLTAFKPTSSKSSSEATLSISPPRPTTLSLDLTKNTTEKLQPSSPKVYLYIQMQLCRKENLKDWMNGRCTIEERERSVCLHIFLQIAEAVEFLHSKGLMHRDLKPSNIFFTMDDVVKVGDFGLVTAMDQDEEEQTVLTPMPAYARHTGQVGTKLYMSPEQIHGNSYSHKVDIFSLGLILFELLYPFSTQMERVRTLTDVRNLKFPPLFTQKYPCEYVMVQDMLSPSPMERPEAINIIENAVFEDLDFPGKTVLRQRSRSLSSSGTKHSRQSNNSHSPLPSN
# NLRP3 yeast inh: blocks the NALP3 inflammasome reconstituted in yeast; Yeast reconstituted NLRP3/ASC/caspase-1, beta-gal luminescence, 24 h; inhibition, % at 10 µM; actives 0.39% (n = 330,000); AID 2825;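 active = inhibition of 50% or more; inactive = inhibition below 50%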;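 note: plate controls were induced DMSO wells for no effect and uninduced yeast grown without galactose for full effect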
# Rce1 inhib: inhibitors of yeast Ras-converting enzyme; Q03530; yeast membranes, quenched prenylated peptide cleavage fluorescence; calls only; actives 0.27% (n = 290,000);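 active = fall in fluorescence gain of 50% or more versus controls, with final raw signal at or below 3038400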;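 note: plate controls were neutral control wells for no effect and wells lacking membranes for full effect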
# V-ATPase pH: alters yeast V-ATPase proton transport | AID 504577 | actives 0.37% (n = 350,000) | response, % at 10 µM | S. cerevisiae, pHLuorin cytosolic pH fluorescence; in the data active = response mostly above about 7.3%, no sharp cut-off; inactive = mostly below about 5.4%; note: actives read high
# CR mimetic SO: lowers age-related superoxide in aged yeast cells; S. cerevisiae aged cells, superoxide DHE fluorescence; active compounds read low; superoxide response (% of plate mean), % at 10 µM; actives 0.18% (n = 330,000);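 active = superoxide response under a set limit, about three screen SD below normal, cut at about 65% in these data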;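 note: yeast aged for seven days with compound at 30 °C before DHE staining; 100% = average MFI of all compound-treated wells on the plate with controls excluded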
# NALP1 inh: inhibitors of NALP1 inflammasome in yeast. actives 0.61% (n = 280,000). inhibition, % at 10 µM. S. cerevisiae NALP1/ASC/caspase-1 growth, X-gal OD620, 72 h; in the data active = inhibition mostly above about 24%, no sharp cut-off; inactive = mostly below about 32%
# Superoxide pick: yeast aging superoxide inhibition, cherry pick confirmation | S. cerevisiae aging, superoxide DHE fluorescence; active compounds read low | shares compounds with CR mimetic SO | superoxide response (% of plate), % at 10 µM | AID 434994 | actives 1% (n = 850);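 active = superoxide signal below 65% of the plate average of sample wells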;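 note: cells aged with compound for 7 days at 30 degrees C before staining; 100% equals mean DHE fluorescence of all compound wells on the plate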
# DHE counter: DHE fluorescence interference, counter-screen artifact | S. cerevisiae BY4741, flow cytometry; active compounds read low | 850 tested, under 10 active | shares compounds with CR mimetic SO | fluorescence response, % at 10 µM;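 active = fluorescence response below 15%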;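 note: percent of the mean fluorescence averaged over all compound wells on the plate; lower means stronger quenching of DHE signal or ROS scavenging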
# An asterisk follows results filed as active; i = inactive; x = no result given.
SMILES,PERK inhibitor,NLRP3 yeast inh,Rce1 inhib,V-ATPase pH,CR mimetic SO,NALP1 inh,Superoxide pick,DHE counter
CC(C)(C)c1ccc(/C=N/OCC(=O)NCc2ccc(F)cc2)cc1,1,10,i,-3,62*,15,101,91
Cc1ccc([C@@H]2CC(=O)[C@@H]3CN(S(=O)(=O)c4ccc(C)cc4)[C@H](c4ccc(Cl)cc4)C[C@@H]3N2S(=O)(=O)c2ccc(Cl)cc2)cc1,x,x,x,0,x,x,x,x
O=C(COc1nncc2ccccc12)Nc1ccc(F)c(F)c1,0,6,x,4,106,1,x,x
CC1CCCN(S(=O)(=O)c2ccc(C(=O)Nc3nnc(C4CC4)o3)cc2)C1 (stereo unspecified),x,7,i,1,65*,2,93,100
CCCCNc1ncnc2c1cnn2-c1ccccc1,-1,45,i,2,110,18,105,108
CCN(c1ccc(OC)cc1)S(=O)(=O)c1cc(-c2cc(C)no2)ccc1OC,x,3,i,1,63*,2,103,91
C/C(=N\N=C1/SC(CC(=O)O)C(=O)N1c1ccccc1)c1ccc(C)cc1 (stereo unspecified),x,18,i,0,107,23,x,x
OC(COCC(F)(F)C(F)(F)C(F)(F)C(F)F)Cn1c2ccccc2c2ccccc21 (stereo unspecified),1,10,i,0,139,-2,99,105
CCSc1ncc(Cl)c(C(=O)Nc2ccccc2C)n1,x,-3,i,5,62*,-3,118,123
Cc1cc(C)c(NC(=O)CNC(=O)c2ccc3c(=O)n4c(nc3c2)CCC4)c(C)c1,x,15,x,0,106,x,x,x
CCc1nc(NC(C)(C)C)c2cnn(-c3ccccc3)c2n1,2,28,i,1,95,14,101,97
COc1ccc2c(Cl)cc(NC(=O)Nc3c(C)cccc3C)nc2c1,x,x,x,1,x,x,x,x
COc1ccc(C)cc1N(C(=O)c1cccc(F)c1)c1nc2ccccc2s1,0,5,x,4,48*,18,97,108
COc1cccc(N2CCN(C(=O)c3ccc(-c4ccccc4)cc3)CC2)c1,x,32,i,-3,79,0,x,x
Cc1ccc(NC(=C(C#N)C#N)c2ccccc2)cc1,x,x,x,1,x,x,x,x
Clc1ccc(/C=C/c2nc(Cl)c(-c3ccc(Cl)cc3)c(Cl)n2)cc1,0,13,i,4,63*,21,92,92
NC(=O)c1ccsc1NC(=O)COC(=O)CNC(=O)c1ccc(Cl)cc1,x,1,x,2,116,x,x,x
Cc1ccccc1OCC(=O)OCC(=O)NC1CCCC(C)C1C (stereo unspecified),x,x,x,1,x,x,x,x
CCSc1nnc(NC(=O)c2cccc3ccccc23)s1,0,25,i,-5,99,37,x,x
c1ccc2[nH]c3cc4ncnc4cc3nc2c1,1,1,i,0,40*,71,47*,89
C[C@H]1CN([C@@H](C)CO)C(=O)CCCn2cc(nn2)CO[C@@H]1CN(C)S(=O)(=O)c1ccc(C#N)cc1,x,x,x,1,x,x,x,x
CCCCn1c(N)c(N(CC(C)C)C(=O)c2ccc(-c3ccc(C(C)=O)cc3)o2)c(=O)[nH]c1=O,x,21,i,2,65*,x,110,103
O=C(Nc1ccc([N+](=O)[O-])cc1)C(c1ccccc1)c1ccccc1,x,x,x,0,x,x,x,x
C[C@H](CO)N1C[C@H](C)[C@H](CN(C)Cc2ccncc2)Oc2cc(-c3ccccc3F)ccc2S1(=O)=O,x,x,x,-1,x,x,x,x
CN(Cc1ccccc1)Cc1ccccc1C(O)c1ccccc1 (stereo unspecified),x,x,x,2,x,x,x,x
SMILES,PERK inhibitor,NLRP3 yeast inh,Rce1 inhib,V-ATPase pH,CR mimetic SO,NALP1 inh,Superoxide pick,DHE counter
O=C(c1c(Cl)cccc1Cl)N1CCN(c2ccccn2)CC1,0,27,i,-5,100,-6,x,x
COc1cc(Cc2cc(OC)c(O)c(OC)c2)cc(OC)c1O,x,x,x,-2,x,x,x,x
CC(C)(C)c1ccc(-n2ncc3c2CCCC3NC(=O)c2csnn2)cc1 (stereo unspecified),x,11,i,0,58*,-30,101,104
COc1ccc(CC(=O)O/N=C(\N)c2ccncc2)cc1OC,x,x,x,-2,x,x,x,x
CCN(CC)CCCn1c(C)cc2c(c1=O)C(c1cc(OC)c(OC)cc1OC)C(C#N)=C(N)O2 (stereo unspecified),1,23,x,5,103,12,x,x
COc1cccc(-c2nnc(SCC(=O)Nc3ccc(OC)c(OC)c3)n2N)c1,1,4,i,-2,104,-3,111,99
CCCOC(=O)CSc1nnc(-c2ccc(Cl)cc2Cl)o1,0,14,i,0,99,8,101,88
c1ccc(Oc2ccc(-c3ccn[nH]3)cc2)cc1,1,16,i,1,89,13,x,x
CC(=O)Nc1ccc(NC(=O)COC(=O)c2cc(S(=O)(=O)N3CCCC3)ccc2O)cc1,x,3,x,0,62*,x,104,101
CSc1ccc(/C=C(\C#N)C(=O)NC2CCCCC2)cc1,1,9,i,-2,60*,24,102,91
Cc1ccc(-c2nnc(Nc3ccc(CC(N)=O)cc3)c3ccccc23)cc1S(N)(=O)=O,x,3,i,0,84,25,99,97
O=[N+]([O-])c1cc(Br)c(Nc2ccccc2)c([N+](=O)[O-])c1,x,-5,i,-3,53*,22,84,100
Cc1ccc(NC(=O)c2sc3nc(C)cc(C)c3c2N)cc1,x,14,i,8,56*,25,104,100
COc1ccc(-c2nc3c4c(ncn3n2)-c2ccccc2CC42CCCC2)cc1,2,1,i,-2,64*,42,107,99
COc1ccc(NC(=O)CCn2c(=S)[nH]c3ccccc3c2=O)cc1,x,12,i,-3,65*,27,115,112
COc1ccc(-c2nnc(NC(=O)c3ccc(S(=O)(=O)N(C)CC4CCCO4)cc3)o2)c(OC)c1 (stereo unspecified),x,-1,i,-4,100,-6,94,97
COc1ccccc1-c1nnc(NC(=O)c2ccc(S(=O)(=O)N3CCCC3)cc2)o1,x,7,i,3,101,2,116,106
COc1ccc2nc3ccccc3nc2c1NC(=O)c1ccccc1Cl,1,19,i,-1,53*,16,80,93
CNC(=O)c1ccc(Nc2nnc(-c3ccc(C)c(S(N)(=O)=O)c3)c3ccccc23)cc1,x,9,i,-1,102,16,94,91
CCN(C(=O)COC(=O)c1cc(-c2ccc(C)o2)nc2ccccc12)C1CCS(=O)(=O)C1 (stereo unspecified),0,14,i,7,109,10,x,x
CCSc1nnc(C)c(=O)n1COC(=O)c1ccc(S(=O)(=O)N2CCCC2)cc1,0,18,i,0,51*,-2,105,102
COc1cccc(/C=N/NC(=O)c2[nH]c(C)c(C(=O)N/N=C/c3cccc(OC)c3O)c2C)c1O,0,7,i,-3,63*,12,88,94

# Source: PubChem BioAssay (several laboratories)
